Results filed as inconclusive are left out. The source made the active and inactive calls. The call rests on the fitted dose curve; in most records, active means well fitted curve in the direction sought with a large enough effect; inconclusive means small, poorly fitted or top-dose-only effect, or another doubt; inactive means no such curve, though single readings can be large; an effect the other way counts as inactive or inconclusive.
Tests used:
[1] = target: ATP-dependent 6-phosphofructokinase (Trypanosoma brucei brucei) (UniProt O15648); assay: qHTS Assay to Find Inhibitors of T. brucei phosphofructokinase: hit validation (AID 492961);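 further: luminescence reports ADP formed as PFK phosphorylates fructose-6-phosphate with ATP; on the % scale 0 is the no-effect control and ±100 the full control effect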
Outline: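 Compounds titrated; %activity normalized to 0x and 1x enzyme controls, curve-fitted. Readout: ADP-Glo luminescence after 45 min room-temperature reaction of 1.25 nM PFK, 0.1 mM ATP, 0.5 mM F6P, pH 8.0.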

[2] = qHTS profiling for inhibitors of Plasmodium falciparum proliferation (AID 504749); further: potency means the concentration at half of the fitted maximal effect;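 on activity, negative = inhibition: 0% = DMSO vehicle and full inhibition = artemisinin control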; on all read-outs here: nearly all actives have a fitted effect of over 60% in size; conditions: P. falciparum in erythrocytes, SYBR Green DNA, 72 h; for activity, negative = inhibition: at 28.7 µM (top of the series)
Outline: (§1)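 Each compound contacts P. falciparum-infected red blood cells for 72 h at 37 C; lysis buffer (Tris, EDTA, saponin, Triton X, SYBR Green I) is added and fluorescence measured next morning; values normalized to controls.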

[3] = test system: AA1029; assay: as above; conditions: P. falciparum in erythrocytes, SYBR Green DNA, 72 h; series mostly up to 28.7 µM
Outline: as §1

[4] = test system: AS120; assay: as above; conditions: P. falciparum in erythrocytes, SYBR Green DNA, 72 h; series mostly up to 28.7 µM
Outline: as §1

[5] = test system: ATS189; assay: as above; conditions: P. falciparum in erythrocytes, SYBR Green DNA, 72 h; series mostly up to 28.7 µM
Outline: as §1

[6] = test system: CP185; assay: as above; conditions: P. falciparum in erythrocytes, SYBR Green DNA, 72 h; series mostly up to 28.7 µM
Outline: as §1

[7] = test system: CP211; assay: as above; conditions: P. falciparum in erythrocytes, SYBR Green DNA, 72 h; series mostly up to 28.7 µM
Outline: as §1

[8] = test system: CP217; assay: as above; conditions: P. falciparum in erythrocytes, SYBR Green DNA, 72 h; series mostly up to 28.7 µM
Outline: as §1

[9] = test system: CP238; assay: as above; conditions: P. falciparum in erythrocytes, SYBR Green DNA, 72 h; series mostly up to 28.7 µM
Outline: as §1

[10] = test system: CP252; assay: as above; conditions: P. falciparum in erythrocytes, SYBR Green DNA, 72 h; series mostly up to 28.7 µM
Outline: as §1

[11] = test system: CP262; assay: as above; conditions: P. falciparum in erythrocytes, SYBR Green DNA, 72 h; series mostly up to 28.7 µM
Outline: as §1

[12] = test system: CP265; assay: as above; conditions: P. falciparum in erythrocytes, SYBR Green DNA, 72 h; series mostly up to 28.7 µM
Outline: as §1

[13] = test system: CP269; assay: as above; conditions: P. falciparum in erythrocytes, SYBR Green DNA, 72 h; series mostly up to 28.7 µM
Outline: as §1

[14] = test system: CP286; assay: as above; conditions: P. falciparum in erythrocytes, SYBR Green DNA, 72 h; series mostly up to 28.7 µM
Outline: as §1

[15] = test system: CP329; assay: as above; conditions: P. falciparum in erythrocytes, SYBR Green DNA, 72 h; series mostly up to 28.7 µM
Outline: as §1

[16] = test system: DFO2036; assay: as above; conditions: P. falciparum in erythrocytes, SYBR Green DNA, 72 h; series mostly up to 28.7 µM
Outline: as §1

[17] = test system: ECU; assay: as above; conditions: P. falciparum in erythrocytes, SYBR Green DNA, 72 h; series mostly up to 28.7 µM
Outline: as §1

[18] = test system: FAB9; assay: as above; conditions: P. falciparum in erythrocytes, SYBR Green DNA, 72 h; series mostly up to 28.7 µM
Outline: as §1

[19] = test system: N140; assay: as above; conditions: P. falciparum in erythrocytes, SYBR Green DNA, 72 h; series mostly up to 28.7 µM
Outline: as §1

[20] = test system: TAB109; assay: as above; conditions: P. falciparum in erythrocytes, SYBR Green DNA, 72 h; series mostly up to 28.7 µM
Outline: as §1

Sequence of ATP-dependent 6-phosphofructokinase (Trypanosoma brucei brucei) (O15648 whole entry, looked up): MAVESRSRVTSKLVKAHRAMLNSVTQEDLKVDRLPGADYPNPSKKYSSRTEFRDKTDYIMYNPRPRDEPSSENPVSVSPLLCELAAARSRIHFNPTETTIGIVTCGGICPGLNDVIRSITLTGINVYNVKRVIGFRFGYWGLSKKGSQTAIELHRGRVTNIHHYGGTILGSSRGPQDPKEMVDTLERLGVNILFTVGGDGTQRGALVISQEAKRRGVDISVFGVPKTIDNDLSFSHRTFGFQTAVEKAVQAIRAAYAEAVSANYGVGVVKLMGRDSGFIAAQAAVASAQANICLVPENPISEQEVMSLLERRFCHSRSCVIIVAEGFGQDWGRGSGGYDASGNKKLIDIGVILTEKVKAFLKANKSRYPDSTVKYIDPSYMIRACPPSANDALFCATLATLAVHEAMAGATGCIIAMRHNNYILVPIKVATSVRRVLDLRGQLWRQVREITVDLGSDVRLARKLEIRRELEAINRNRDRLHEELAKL

Cc1ccc(/C=C2/C(=O)C3(C)CCC2C3(C)C)cc1 (centres undefined)
inactive: Potency [1] | activity, negative = inhibition ([2]; parasite line A) 14.8% | activity, negative = inhibition ([2]; parasite line B) 12% | Potency [3] | Potency [4] | Potency [5] | Potency [6] | Potency [7] | Potency [8] | Potency [9] | Potency [10] | Potency [11] | Potency [12] | Potency [13] | Potency [14] | Potency [15] | Potency [16] | Potency [17] | Potency [18] | Potency [19] | Potency [20]

CNC1C(O)C(OC2C(NC(=O)C(O)CN)CC(N)C(OC3OC(CN)C(O)C(O)C3O)C2O)OCC1(C)O (centres undefined)
inactive: Potency [1] | activity, negative = inhibition ([2]; parasite line A) 1.08% | activity, negative = inhibition ([2]; parasite line B) -10.1% | Potency [3] | Potency [4] | Potency [5] | Potency [6] | Potency [7] | Potency [8] | Potency [9] | Potency [10] | Potency [12] | Potency [13] | Potency [14] | Potency [15] | Potency [16] | Potency [17] | Potency [18] | Potency [19] | Potency [20]

CCCC(=O)Nc1c(I)cc(I)c(C[C@H](CC)C(=O)O)c1I
inactive: Potency [1] | activity, negative = inhibition ([2]; parasite line A) 2.81% | activity, negative = inhibition ([2]; parasite line B) -1.24% | Potency [3] | Potency [4] | Potency [5] | Potency [6] | Potency [7] | Potency [8] | Potency [9] | Potency [10] | Potency [11] | Potency [12] | Potency [13] | Potency [14] | Potency [15] | Potency [16] | Potency [17] | Potency [18] | Potency [19] | Potency [20]

Cc1cc2nc3c(=O)[nH]c(=O)nc-3n(CC(O)C(O)C(O)COP(=O)(O)O)c2cc1C (centres undefined)
inactive: Potency [1] | activity, negative = inhibition ([2]; parasite line A) -0.201% | activity, negative = inhibition ([2]; parasite line B) 1.68% | Potency [3] | Potency [4] | Potency [5] | Potency [6] | Potency [7] | Potency [8] | Potency [9] | Potency [10] | Potency [11] | Potency [12] | Potency [13] | Potency [14] | Potency [15] | Potency [16] | Potency [17] | Potency [18] | Potency [19] | Potency [20]

O=C(O)Cc1sc(-c2ccc(Cl)cc2)nc1-c1ccccc1
inactive: Potency [1] | activity, negative = inhibition ([2]; parasite line A) 4.11% | activity, negative = inhibition ([2]; parasite line B) -3.92% | Potency [3] | Potency [4] | Potency [5] | Potency [6] | Potency [7] | Potency [8] | Potency [9] | Potency [10] | Potency [11] | Potency [12] | Potency [13] | Potency [14] | Potency [15] | Potency [16] | Potency [17] | Potency [18] | Potency [19] | Potency [20]

CC1(C(=O)O)CCC2(C)CCC3(C)C(=CC(=O)C4C5(C)CCC(O)C(C)(C)C5CCC43C)C2C1 (centres undefined)
inactive: Potency [1] | activity, negative = inhibition ([2]; parasite line A) 8.05% | activity, negative = inhibition ([2]; parasite line B) 1.81% | Potency [3] | Potency [4] | Potency [5] | Potency [6] | Potency [7] | Potency [8] | Potency [9] | Potency [10] | Potency [11] | Potency [12] | Potency [13] | Potency [14] | Potency [15] | Potency [16] | Potency [17] | Potency [18] | Potency [19] | Potency [20]

C[C@@H](O)[C@@H]1C(=O)N2C(C(=O)O)=C([C@H]3CCCO3)S[C@H]12
inactive: Potency [1] | activity, negative = inhibition ([2]; parasite line A) -3.21% | activity, negative = inhibition ([2]; parasite line B) 2.27% | Potency [3] | Potency [4] | Potency [5] | Potency [6] | Potency [7] | Potency [8] | Potency [9] | Potency [10] | Potency [11] | Potency [12] | Potency [13] | Potency [14] | Potency [15] | Potency [16] | Potency [17] | Potency [18] | Potency [19] | Potency [20]

CC(CN1CC(=O)NC(=O)C1)N1CC(=O)NC(=O)C1 (centres undefined)
inactive: Potency [1] | activity, negative = inhibition ([2]; parasite line A) 1.79% | activity, negative = inhibition ([2]; parasite line B) 0.945% | Potency [3] | Potency [4] | Potency [5] | Potency [6] | Potency [7] | Potency [8] | Potency [9] | Potency [10] | Potency [11] | Potency [12] | Potency [13] | Potency [14] | Potency [15] | Potency [16] | Potency [17] | Potency [18] | Potency [19] | Potency [20]

CO/N=C(/C(=O)N[C@@H]1C(=O)N2C(C(=O)O)=C(CSc3nnnn3C)CS[C@H]12)c1csc(N)n1
inactive: Potency [1] | activity, negative = inhibition ([2]; parasite line A) 6.68% | activity, negative = inhibition ([2]; parasite line B) 0.88% | Potency [3] | Potency [4] | Potency [5] | Potency [6] | Potency [7] | Potency [8] | Potency [9] | Potency [10] | Potency [11] | Potency [12] | Potency [13] | Potency [14] | Potency [15] | Potency [16] | Potency [17] | Potency [18] | Potency [19] | Potency [20]

CC(=O)C1(O)Cc2c(O)c3c(c(O)c2C(OC2CC(N)C(O)C(C)O2)C1)C(=O)c1c(O)cccc1C3=O (centres undefined)
active: Potency ([2]; parasite line A) 5.01 µM | Potency ([2]; parasite line B) 11.2 µM | Potency [3] 5.01 µM | Potency [4] 4.47 µM | Potency [5] 8.91 µM | Potency [6] 7.94 µM | Potency [7] 9.53 µM | Potency [8] 10 µM | Potency [9] 8.91 µM | Potency [10] 8.91 µM | Potency [11] 12 µM | Potency [12] 10 µM | Potency [13] 15.1 µM | Potency [14] 3.16 µM | Potency [15] 12 µM | Potency [16] 7.94 µM | Potency [17] 8.91 µM | Potency [18] 11.2 µM | Potency [19] 7.08 µM | Potency [20] 5.62 µM
inactive: Potency [1]
